# Most compounds without a hit are left out; they make up all but 9.3% or so of the library.
# Rab9 prom act: activates the Rab9 promoter; Huh7 Rab9 promoter-luciferase reporter, luminescence, 24 h; Potency, µM (titrated, usually from 9.22 µM), for inactives: top-dose activation, negative = inhibition, hits mostly activators; hit rate 2.8% among 320,000; AID 485297; also: % of control where 0% means no effect; nearly all actives have a fitted effect of over 60% in size
#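 Promoter activation is measured as luciferase luminescence in Huh7 cells stably transfected with a Rab9 promoter–luciferase construct, following 24 h compound exposure at 37 °C and 10 min reagent incubation at ambient temperature.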
# ELG1 genotox: genotoxicity induction in ELG1-luciferase HEK293T cells; AID 504466; Potency, µM (series often up to 46 µM), for the others: at the top dose activity change, positive = activation, usual class: activators; hit rate 1.3% among 330,000; HEK293T ELG1-luciferase reporter, luminescence, 16 h; also: % of control where 0% means no effect; nearly all actives have a fitted effect of over 60% in size
#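 Genotoxicity was scored as increased ELG1-luciferase reporter signal, measured by ONE-Glo luminescence (30 min, room temperature). Compound or vehicle exposure of the HEK293T reporter cells lasted 16 hr at 37°C.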
# SMN2 splice enh: enhancers of SMN2 splice variant expression; HEK293 SMN2-luciferase splicing reporter, luminescence, 30-36 h; Potency, µM (top dose mostly 46.1 µM), for inactives: at the highest dose activity change, positive = activation, most hits filed as activators; hit rate 2.8% among 210,000; AID 1458; also: % of control where 0% means no effect; nearly all actives have a fitted effect of over 55% in size
#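 qHTS luciferase splicing reporter: luminescence rises when SMN2 exon 7 is included in transfected HEK293 cells. Compound exposure lasted 30-36 h at 37C, with 4.5 mM final sodium butyrate as control, followed by a ONE-Glo read.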
# FLuc counter: firefly luciferase modulation, counter-screen for miR-21 project; purified FLuc, Km substrates, luminescence inhibition; Potency, µM (top dose mostly 57.5 µM), for inactives: at the highest dose activity change, negative = inhibition, usual class: inhibitors; hit rate 6.9% among 360,000;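 also: plate controls were vehicle for no effect and reference inhibitor for full effect; nearly all actives have a fitted effect of over 55% in size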
# Target sequence (P08659 whole entry, looked up): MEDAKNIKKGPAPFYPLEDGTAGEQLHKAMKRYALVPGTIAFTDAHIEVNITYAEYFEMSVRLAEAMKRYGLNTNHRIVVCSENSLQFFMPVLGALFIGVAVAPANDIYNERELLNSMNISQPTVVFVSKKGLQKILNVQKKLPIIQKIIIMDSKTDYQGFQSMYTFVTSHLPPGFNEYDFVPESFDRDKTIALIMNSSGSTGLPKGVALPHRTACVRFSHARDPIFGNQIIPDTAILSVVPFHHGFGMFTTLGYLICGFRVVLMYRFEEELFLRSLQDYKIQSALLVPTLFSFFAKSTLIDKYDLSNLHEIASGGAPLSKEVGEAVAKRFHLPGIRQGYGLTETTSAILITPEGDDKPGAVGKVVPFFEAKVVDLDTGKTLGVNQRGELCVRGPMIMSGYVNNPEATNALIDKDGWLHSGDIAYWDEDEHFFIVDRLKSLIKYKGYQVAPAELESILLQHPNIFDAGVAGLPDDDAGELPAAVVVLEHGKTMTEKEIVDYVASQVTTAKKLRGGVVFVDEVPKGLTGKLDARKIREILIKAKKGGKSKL
#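 Purified P. pyralis luciferase (10nM final) with 10uM D-luciferin and 10uM ATP (Km levels) in 50mM Tris acetate pH 7.5, 10mM Mg acetate, 0.01% Tween-20, 0.05% BSA; qHTS 6-point titration, ~60 µM downward; luminescence read.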
# NPC1 promoter act: NPC1 promoter activation. Huh7 NPC1 promoter luciferase reporter, 24 h. Potency, µM (titrated, usually from 9.22 µM), without a hit: top-dose activation, hits mostly activators. hit rate 2.4% among 320,000; also: % of control where 0% means no effect; nearly all actives have a fitted effect of over 60% in size
#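 Huh7 reporter cells (NPC1 promoter driving luciferase) are dosed with compound for 24 h at 37 °C, 5% CO2; luciferase detection reagent is then added and luminescence measured after 10 min at ambient temperature.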
# ELG1 DNA repair: blocks ELG1-dependent DNA repair in HEK293T cells | HEK293T ELG1-luciferase reporter, luminescence, 16 h; DNA damage induced by 5-fluorouridine | hit rate 2.3% among 330,000 | Potency, µM (highest dose often 46.1 µM), without a hit: top-dose activity change, negative = inhibition, hits mostly inhibitors | AID 504467; also: % is scaled to controls: 0 for no effect and ±100 for the full control effect; nearly all actives have a fitted effect of over 55% in size
#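 Luminescence from the luciferase reporter, measured 30 min after ONE-Glo reagent at room temperature, was the read-out. Beforehand, 2,000 cells per well were exposed for 16 hr at 37 °C to 5-fluorouridine together with compound or vehicle.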
# Starred values were filed as active, the others as inactive; u = inconclusive; x = no result given; [ ] = another dose, or the depositor's remark. Calls follow the shape of the dose curve; as a rule, active = well fitted curve in the direction sought with a large enough effect; inconclusive = small, poorly fitted or top-dose-only effect, or another doubt; inactive = no such curve, though single readings can be large; an effect the other way counts as inactive or inconclusive. Potency is read from the fitted curve at half-maximal effect.
SMILES,Rab9 prom act,ELG1 genotox,SMN2 splice enh,FLuc counter,NPC1 promoter act,ELG1 DNA repair
COc1ccc(-c2cc3ccccc3oc2=O)cc1NC(=O)c1ccc(Br)o1,u,u,3.2µM*,2%,u,u
COc1ccc(OCC(=O)Nc2nc(-c3ccc(Br)cc3)ns2)cc1,x,x,x,11µM*,x,x
O=C(Nc1ccc(-c2csc(Nc3ccc(Cl)cc3)n2)cc1)c1ccccc1,x,8%,x,x,x,18%
CCOC(=O)C1=C(c2ccccc2)NC(SCC(=O)NC2CCCCC2)=C(C#N)C1c1ccco1 (stereo unspecified),10%,0%,-11%,1%,-4%,18µM*
FC(F)(F)c1cnc(-c2cnc(-c3ccncc3)nc2)c(Cl)c1,3.2µM*,2%,24%,u,u,u
O=C1C2C3CCCC3=C3CCCC3C2C(=O)N1c1ccccc1 (stereo unspecified),-1%,0%,3%,-1%,3%,-3%
COC(=O)c1ccc(OC)c(CN2CCCN(Cc3ccc(C)cc3)S2(=O)=O)c1,x,x,x,-10%,x,x
Cc1ccc(NC(=O)COc2ccccc2)cc1Cl,0%,15%,x,u,-5%,18%
COc1ccc(C2CC(=O)N(C)c3ccccc3S2)cc1 (stereo unspecified),9%,18µM*,17%,24µM*,0%,u
Oc1c(C(Nc2cccc(C(F)(F)F)c2)c2cccnc2)ccc2cccnc12 (stereo unspecified),-2%,14%,-16%[1.84 µM],4%,-5%,-3%
Clc1ccsc1-c1ccnc(-n2cccc2)n1,-2%,12%,7%,17µM*,12%,u
COCC(C)n1c(C)cc(C(=O)CSc2ncccn2)c1C (stereo unspecified),4µM*,u,11µM*,15µM*,3.2µM*,u
Cc1ccc(C2/C(=C(/O)c3ccc(Br)cc3)C(=O)C(=O)N2Cc2ccco2)o1 (stereo unspecified),-2%,1%,8%,-4%,-4%,0%
COc1cc2c(cc1OC)C(C)N(C(=O)c1cc3c(s1)-c1c(C)cccc1OC3)CC2 (stereo unspecified),-5%,-2%,-12%,2%,-4%,u
O=C(N/N=C/c1cccc2nccnc12)c1ccccc1O,3%,12%,x,11µM*,-7%,4%
C=CCNC(=S)NNC(=O)c1cc(C)nc2ccccc12,3%,-2%,1%,-18%,-3%,-4%
Cn1c(=O)c2c(SCC(=O)N3CCOCC3)nc(-c3ccccc3Cl)nc2n(C)c1=O,-1%,-6%,x,3%,1%,-2%
N#Cc1cc2ccccc2nc1SCc1ccccn1,2%,7.3µM*,11µM*,17µM*,-1%,u
CC(C)(C)c1ccc(S(=O)(=O)NNC(=O)c2cc3ccccc3[nH]2)cc1,12%,u,x,13µM*,14%,u
CC1CCN(C(=O)C2CCCN(c3ncnc4c3nc3n4CCCCC3)C2)CC1 (stereo unspecified),-9%,-3%,x,0%,0%,-21%
Cc1ccc(C)c(N2CCN(c3ncnc4c3cnn4-c3ccccc3)CC2)c1,0%,-2%,-18%,-5%,2%,u
CCCCNC(=S)NNC(=O)c1cc(-c2cccnc2)nc2ccccc12,0%,0%,x,15µM*,-2%,-2%
COc1ccc(C)cc1NC(=O)Nc1cccc(OCc2cc(=O)n3ccc(C)cc3n2)c1,x,x,x,2.7µM*,x,x
COc1ccc(NC(=O)n2ncc3cc(Cl)ccc32)cc1OC,3.5µM*,u,x,u,u,u
COc1ccc2nc(NC3=NCCC3)sc2c1,3.2µM*,u,u,12µM*,3.5µM*,u
SMILES,Rab9 prom act,ELG1 genotox,SMN2 splice enh,FLuc counter,NPC1 promoter act,ELG1 DNA repair
CCc1ccc(C(=O)OCC(=O)c2c(N)n(CC(C)C)c(=O)n(C)c2=O)cc1,-12%,-5%,-43%,-10%,-11%,8.2µM*
CC(C)(C)n1nc2c(c1NC(=O)c1cc(Cl)ccc1[N+](=O)[O-])CS(=O)(=O)C2,3%,-1%,x,2%,-2%,4%
Cc1c(NC(=O)c2cccs2)cccc1NC(=O)c1cccs1,-3%,1%,x,-6%,5%,-15%
O=C1COc2ccc(-c3csc(NCC4CCCO4)n3)cc2N1 (stereo unspecified),27%,11%,-24%,17µM*,5%,u
O=C(O)c1ccc(-c2ccc(-c3ccccc3)cc2)s1,0.001µM*,u,x,0.076µM*,4e-05µM*,u
COC(=O)c1cccc(OCC(O)Cn2cnc3cc(C)c(C)cc32)c1 (stereo unspecified),0%,-4%,-33%,6%,-4%,u
Cc1ccc2c(c1)c(N=Nc1cccc(C(=O)O)c1)c(O)n2C,-1%,6%,x,15µM*,17%,u
Cc1ccc(C)c(N(CC(=O)Nc2ccccc2C(=O)NCc2ccco2)S(=O)(=O)c2ccccc2)c1,1%,-8%,-15%,3%,-1%,23µM*
O=C(Nc1ccc(Cl)cc1Cl)c1n[nH]c(Cn2cncn2)n1,17%,u,18%,4.3µM*,16%,u
O=C(Nc1cccnc1)Nc1ccc2c(c1)OCO2,u,17%,u,12µM*,u,u
O=C(COC(=O)c1ccccc1Br)NC1CCCCCCC1,x,-1%,x,x,x,0%
Cc1ccc(CNC(=O)c2cnn3c(C)c(Cc4c(F)cccc4Cl)c(C)nc23)cc1,x,x,x,-1%,x,x
Cc1ccc2cc(CN(Cc3ccco3)C(=O)NC3CCCCC3)c(=O)[nH]c2c1C,1%,-6%,-28%,-15%,-9%,7.3µM*
O=C(CCC1CCCCC1)Nc1ncn[nH]1,-6%,-5%,-14%,3%,-3%,3%
Cc1ccc(C(=O)CSc2nnnn2C(C)C)c(C)c1,2.8µM*,u,0.79µM*,0.67µM*,2.8µM*,u
C/C(=N\NC(=O)c1cc2ccccc2cc1O)c1cc2ccccc2o1,11%,-11%,x,15µM*,20%,u
COCCNC(=O)CSc1nnc(NC(=O)Nc2ccc(C)cc2)s1,x,x,x,12µM*,x,x
COc1ccc(/C=N/NC(=O)c2cc(C)n(-c3ccccc3)c2C)cc1OC,22%,7%,17%,8.5µM*,-20%,-12%
COc1ccc(NC(=O)CCCc2nnc3n(CCC(C)C)c(=O)c4sccc4n23)cc1Cl,x,x,x,-4%,x,x
CCOc1ccccc1C(=O)N(Cc1ccccc1F)C1CCS(=O)(=O)C1 (stereo unspecified),x,x,1%,-2%,x,x
COc1ccccc1NC(=O)Nc1ccc2c(c1)CCC2,2.5µM*,13µM*,x,3µM*,2.5µM*,u
CN(C)c1ccc(C(=O)/C=C/c2ccccc2)cc1,3.2µM*,u,22µM*,1.2µM*,4µM*,u
COc1ccc(-c2cc3ccccc3oc2=O)cc1NC(=O)c1ccc([N+](=O)[O-])o1,3.5µM*,8%,6%,-9%,21%,-9%

# Screening results from PubChem.
